What all share (assay): PBM binding z-score (relative to random genomic background probes); higher = stronger binding; sequences stand for … in GC…GCGATTGACAGCGTAGAATGAAGG
Test [1] relates to RARb homodimer (NR concentration 270 nM). The gist of the method: (§1)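 Scanned fluorescence from custom Agilent 4×180K protein-binding microarrays was regression-normalized. Binding z-scores use random background probes as reference. Ligand-free nuclear receptor dimers were incubated on the arrays for 1 h and detected with antibodies against each partner (one per run).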
Test [2] has as its system RARg:RXRa (NR concentration 270 nM, RXRa partner concentration 90 nM). The procedure, abridged: as §1
Test [3] relates to RARg homodimer (NR concentration 270 nM). The procedure, abridged: as §1
Test [4] has as its system RXRa DBDmut IVT, anti-RXR (DBD mutation: RXRa K156A/R161A, NR concentration 90 nM). The procedure, abridged:
as §1

Test [5] concerns RXRa homodimer (NR concentration 180 nM). The procedure, abridged: as §1
In test [6] the test system is THRa:RXRa (NR concentration 90 nM, RXRa partner concentration 90 nM). The gist of the method: as §1
Test [7] concerns THRa homodimer (NR concentration 90 nM). The procedure, abridged: as §1
Test [8] concerns VDR homodimer (NR concentration 270 nM). The procedure, abridged: as §1

As for AGAACGAGGGCACGCTGAGTTGATAGAAGAGTAG, the PBM binding z-score amounted to 1.17 in test [1]; 1.97 in test [2]; 2.31 in test [3]; 1.83 in test [4]; 1.29 in test [5]; 1.91 in test [6]. Besides, the results for the PBM binding z-score in test [7] and in test [8] were -0.0196 and 1.72, respectively.
For the sequence TCATATAGGTAAACAGGTGGAAGTCCGTAAGTTA, the PBM binding z-score in test [1] came to 0.247; in test [2], 0.462; in test [3], 0.0474; in test [4], 1.38; in test [5], 0.624; in test [6], 0.188. Also, the PBM binding z-score is 0.00908 in test [7] and 0.154 in test [8].
Regarding ACTATTAGTTGACTTAGCGCAACCGATACGACGC, the PBM binding z-score was -0.331 in test [1]; 0.0723 in test [2]; 0.494 in test [3]; 0.553 in test [4]; 0.244 in test [5]; -0.258 in test [6]. Moreover, the PBM binding z-score was -0.16 in test [7] and 0.12 in test [8].
Turning to TGAATGAGGGTAAAGATCAGGGAACGTGGCGTCG, the PBM binding z-score in test [1] was -0.018; in test [2], 0.443; in test [3], 0.391; in test [4] it was -0.234; in test [5], 1.07; in test [6], 0.432. Besides, the values for the PBM binding z-score in test [7] and in test [8] were -0.386 and -0.201, respectively.
In the case of TAGCCTAGGTCTTTCAGGGGCCAGTATAGAAAGC, the PBM binding z-score is 0.423 in test [1]; 0.873 in test [2]; 0.295 in test [3]; -0.58 in test [4]; -0.286 in test [5]; 0.663 in test [6]. For the same sequence, the PBM binding z-score in test [7] is -0.603; in test [8], -0.407.
On to ATATGTAGATTAAGGGTCATTCAGGTTGGTTCGC, for which the PBM binding z-score was 3.42 in test [1]; 3.56 in test [2]; 2.52 in test [3]; 2.22 in test [4]; 4.48 in test [5]; 3.17 in test [6]. In addition, the PBM binding z-score in test [7] stood at 1.19; in test [8] it was 4.19.
For the sequence CTAACTAGGTCAAAGGTCAAAGTCGAGCCAACCA, the PBM binding z-score in test [1] is 4.93; in test [2], 8.93; in test [3] it was 7.64; in test [4] it was 2.72; in test [5], 10.3; in test [6], 4.84. Also, the PBM binding z-score in test [7] is 1.59; in test [8], 3.19.
With TAGCCTAGGTCATGCGGGCCAGTACAGTGTCGGC, the PBM binding z-score turned out to be 2.93 in test [1]; 3.86 in test [2]; 4.22 in test [3]; 0.739 in test [4]; 3.08 in test [5]; 3.06 in test [6]. The PBM binding z-score in test [7] amounted to 0.586; in test [8], 0.448.
On to AATACAGGGTCATGGTAGGCCAGAGTACGCACAG, for which the PBM binding z-score in test [1] worked out at 3.69; in test [2], 5.54; in test [3], 4.93; in test [4] it was 3.15; in test [5] it was 6.91; in test [6] it was 4.38. Moreover, the PBM binding z-score in test [7] was 1.95; in test [8], 3.24.
As for TCATATCGGTAAAGGTGAAAGTCGAACGATATGA, the PBM binding z-score in test [1] was 1.32; in test [2], 1.5; in test [3], 1.16; in test [4], 0.447; in test [5], 1.95; in test [6], 1.19. Besides, the PBM binding z-score was -0.551 in test [7] and -0.566 in test [8].
As to CCTCCTGGGCCATCAGGTCATTGATATCAACGTT, the PBM binding z-score was 2.47 in test [1]; 1.98 in test [2]; 1.71 in test [3]; -0.401 in test [4]; 1.15 in test [5]; 3.04 in test [6]. In addition, the PBM binding z-score in test [7] is 3.09; in test [8] it was 1.18.
Turning to CGTCCAAGGTTAGCAGGTCAGTGAAAGCGACGTG, the PBM binding z-score in test [1] amounted to 3.14; in test [2], 2.7; in test [3], 2.6; in test [4], 0.446; in test [5], 2.04; in test [6], 2.07. In addition, the values for the PBM binding z-score in test [7] and in test [8] were 0.653 and 0.443, respectively.
ACAGACAGGTGAGTGGAGGTAACTCAGCTGGACG: the PBM binding z-score in test [1] is 0.51; in test [2], 0.417; in test [3] it was 0.421; in test [4], -0.468; in test [5], 0.451; in test [6] it was 2.29. Besides, the PBM binding z-score in test [7] was -0.0738; in test [8], -0.0506.
Consider ACTCGGAGGACAAAGGTCAGAGTTACGCCAGTGA, for which the PBM binding z-score in test [1] was 4.32; in test [2] it was 5.86; in test [3], 4.91; in test [4], 1.63; in test [5], 4.97; in test [6] it was 3.59. The PBM binding z-score turned out to be 0.845 in test [7] and 0.984 in test [8].
Turning to GCTGCTAGGTCAACTGATGGTCAGTTAAAGCTCG, the PBM binding z-score in test [1] stood at 3.55; in test [2], 5.17; in test [3], 5.45; in test [4], 1.51; in test [5], 2.85; in test [6] it was 3.15. Moreover, the PBM binding z-score in test [7] was 1.05; in test [8] it was -0.147.
AGTCAAAGTTCATCTAGTTAACGTAAGATATGCT: the PBM binding z-score was found to be 3.73 in test [1]; 5.37 in test [2]; 5.78 in test [3]; 4.8 in test [4]; 4.19 in test [5]; 2.13 in test [6]. For the same sequence, the PBM binding z-score was -0.607 in test [7] and 5.21 in test [8].
Regarding GCTAGCTGGCCATTTGGGTCACTCAATGACGGGC, the PBM binding z-score in test [1] is 1.49; in test [2], 0.332; in test [3] it was 0.89; in test [4] it was -0.667; in test [5] it was 0.339; in test [6], 1.22. Further, the PBM binding z-score in test [7] is 0.32; in test [8], -0.66.
As for ATCGAAAGGCCGACGAGGTGAGTATACACCGTTT, the PBM binding z-score is 0.596 in test [1]; 0.783 in test [2]; 1.08 in test [3]; -0.604 in test [4]; 0.344 in test [5]; 1.5 in test [6]. For the same sequence, the values for the PBM binding z-score in test [7] and in test [8] were 0.378 and -0.425, respectively.

Source of the values: the supplement of paper PMC6555819.
